Assay outcomes from PubChem.
In the library only some 8% were active in any assay of this set; here they are far more common.
MARV entry inh = blocks Marburg virus binding to or entry into cells; actives 1.8% (n = 300,000); Potency, µM (series often up to 37.8 µM), for the others: at the top dose activity change, negative = inhibition, most hits filed as inhibitors; Marburg virus pseudotyped entry inhibition, cell reporter; AID 540276; calls by dose curve; tested in HEK293 cells; note: potency is the fitted concentration of half-maximal effect; % is set by controls: 0 for no effect and ±100 for the full control effect
FMDV inh = blocks foot and mouth disease virus; FMDV antiviral cell-based qHTS; Potency, µM (highest dose often 57.9 µM), for inactives: at the highest dose activity change, negative = inhibition, usual class: inhibitors; actives 1.2% (n = 410,000); calls by dose curve; tested in HEK293T cells; note: read-out not given here; potency is the fitted concentration of half-maximal effect; % is set by controls: 0 for no effect and ±100 for the full control effect; nearly all actives have a fitted effect of over 45% in size
HCMV antiviral = human cytomegalovirus inhibition. actives 4.5% (n = 410,000). activity change, negative = inhibition, % at 57.5 µM. HFF cells, HCMV-luciferase reporter, 72 h; active compounds read low. AID 1259415; in the data active = activity change below about -60%; inconclusive = no clear call, values can overlap the other calls; inactive = above about -39%; note: % is set by controls: 0 for no effect and ±100 for the full control effect
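Screen run at 2 compound doses on HFFs infected with reporter HCMV, MOI 1 PFU/cell. Luciferase activity from cell lysates at 72 h post infection gave inhibition relative to buffer-only and Salinomycin wells.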
SARS PLP yeast = SARS-CoV PLP inhibition in yeast; Potency, µM (titrated, usually from 32.9 µM), for the others: at the top dose activity, positive = growth rescue, usual class: activators; S. cerevisiae expressing SARS-CoV PLpro, growth rescue; actives 0.19% (n = 330,000); calls by dose curve; note: potency is the fitted concentration of half-maximal effect; 0% is about no effect; nearly all actives have a fitted effect of over 55% in size
HCV inh = HCV inhibition. actives 3.4% (n = 340,000). Potency, µM (top dose mostly 41.8 µM), for the others: at the highest dose activity change, negative = inhibition, actives largely listed as inhibitors. Huh7.5.1 HCVcc-Cre infection, luciferase reporter, 44 h; active = well fitted inhibition curve with a large enough effect; inconclusive = small, poorly fitted or top-dose-only effect, or another doubt; inactive = no such curve, though single readings can be large or run the other way; note: potency is the fitted concentration of half-maximal effect; % is set by controls: 0 for no effect and ±100 for the full control effect
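Infectious HCV cell culture screen: compound-treated cells (1,000/well, pre-plated 4 h) are infected with HCVcc-Cre at roughly 0.5 moi and grown 44 h. Infection is quantified by luciferase signal after 15 min substrate incubation at room temperature.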
LASV entry inh = blocks Lassa virus binding to or entry into cells; Lassa virus pseudotype entry inhibition, cell reporter; Potency, µM (top dose mostly 37.9 µM), inactives show at the top dose activity change, negative = inhibition, most hits filed as inhibitors; actives 1.2% (n = 300,000); calls by dose curve; tested in HEK293 cells; note: potency is the fitted concentration of half-maximal effect; % is set by controls: 0 for no effect and ±100 for the full control effect; nearly all actives have a fitted effect of over 50% in size
Active calls of the source: *; ? = inconclusive; . = not tested or not shown; [ ] = remark or other dose.

SMILES	MARV entry inh	FMDV inh	HCMV antiviral	SARS PLP yeast	HCV inh	LASV entry inh
COc1ccc(Cl)cc1NC(=O)CN1C(=O)CSc2ccc(S(=O)(=O)N3CCCC3)cc21	.	-5%	-36	.	.	14%[46.1 µM]
C/C=C/c1ccc(OCC(O)CN(C)Cc2ccc(SC)cc2)c(OC)c1 (stereo not given)	.	-11%	-102*	-4%	-21%	.
COC(=O)c1ccc(NC(=S)N2CCN(Cc3ccccc3OC)CC2)cc1	.	-1%	-80*	0%	-23%	.
CCC(=O)NC(NC(=S)Nc1cccc2cccnc12)C(Cl)(Cl)Cl (stereo not given)	?	10%	45	0%	?	-3%
Cc1cc(C(=O)N2CCCC(CCC(=O)N3CCN(c4ccccn4)CC3)C2)c(C)o1 (stereo not given)	-13%[46.1 µM]	-26%	-27	0%	-18%	-13%[46.1 µM]
CCCCc1c(C)nc2ccc(Br)cc2c1SCCC#N	-6%	.	.	1%	?	.
CCC(=O)NC(c1ccc(Cl)cc1Cl)c1ccc2cccnc2c1O (stereo not given)	11µM*	-6%	-103*	1%	2.5µM*	?
Cc1noc(C)c1-c1nccc(NCc2ccccc2)n1	.	-34%	.	.	.	.
COC(=O)c1cc2oc(C)cc2n1CC(=O)Nc1ccc(OC)c(OC)c1	0%[46.1 µM]	-4%	8	.	.	.
Cn1c(=O)c2c(nc(NC[C@@H](O)CO)n2CCc2ccccc2)n(C)c1=O	-7%	.	.	.	.	.
COc1cc([C@@H]2c3cc4c(cc3[C@@H](O[C@@H]3O[C@@H]5CO[C@@H](C)O[C@H]5[C@H](O)[C@H]3O)[C@H]3COC(=O)[C@H]23)OCO4)cc(OC)c1O	.	0%	-99*	.	?	.
CCOC(=O)c1ccc(N2C(=O)c3n[nH]c(-c4ccco4)c3C2c2cccc(OC)c2)cc1 (stereo not given)	?	?	-10	.	.	?
Cc1ccc(CN2C3=NCCCN3c3ccccc32)cc1	?	-16%	-2	11%	?	-1%
COc1ccc2cc3cc(C(=O)Nc4ccccc4N4CCN(C)CC4)oc3nc2c1	-17%	?	-22	-3%	10µM*	13%
CCOc1ccccc1C1CC(=O)NC(SCC)=C1C#N (stereo not given)	2%	.	12	3%	-18%	-17%
O=C(CCCO)N/N=C/c1ccccc1[N+](=O)[O-]	?	38%	?	16%	16%	22%
COc1ccc(SN=C2C(C)=CC(=O)C=C2C)cc1	-15%[46.1 µM]	?	0	4%	0%	?
O=C(N/N=C/c1ccc[nH]1)c1ccccc1O	-17%[14.2 µM]	0%	-92*	1%	-11%	-13%
COc1ccc(N2CCN(CCCNC(=O)c3nnc(Cc4ccc(F)cc4)o3)CC2)cc1	.	-22%	-23	.	.	?
O=C(c1cnc2n(c1=O)CCS2)N1CCCc2ccccc21	13%	9%	29	-26%	-3%	3%
COc1ccc(CNC(=O)C2CCN(C(=O)c3ccc(-c4ccccc4)cc3)CC2)cc1	?	?	53	-3%	0%	2.5µM*
COc1ccc(N(Cc2nnc3n2CCCCC3)C(=O)Nc2cccc(C)c2)cc1Cl	.	9%	-13	.	.	-19%[46.1 µM]
CCc1cccc(NC(=O)c2ccc(NC(=O)N3CCSc4ncccc43)cc2)c1	.	28µM*	0	.	.	-14%[46.1 µM]
O=C(CSc1nc2c([nH]c3ccccc32)c(=O)n1-c1ccccc1)N1CCCCC1	.	-3%	-26	.	.	-1%[46.1 µM]
Cc1ccc(CSc2cn(CC(=O)N3CCCCCC3)c3ccccc23)cc1	.	13%	18	.	.	8.9µM*
COCCn1nnnc1C(c1cccc(OC)c1OC)N1CCN(C(=O)c2ccco2)CC1 (stereo not given)	0%[46.1 µM]	25%	4	0%	24%	2%[46.1 µM]
CCOC(=O)c1c(NC(=O)c2cc(-c3ccc(Br)cc3)on2)sc(C)c1C	-4%[46.1 µM]	8%	-4	.	.	-9%[46.1 µM]
Cc1ccc(CN2CCc3c(OCc4ccc(F)cc4)cccc3C2=O)cc1	?	?	-81*	-37%	?	7.1µM*
C[C@@H](C1[C@@H](O)CC2C3C=CC4C[C@@H](O)CC[C@]4(C)[C@H]3CC[C@@]21C)[C@@H]1CCCCN1 (stereo not given in full)	.	-27%	.	.	.	.
